Results: PubChem BioAssay (NCATS)
Records with an inconclusive call do not appear. A number with no mark means an inactive call. Activity calls are given as the source filed them. The call rests on the fitted dose curve; in most records, active means well fitted cell-killing curve with a large enough effect; inconclusive means small, poorly fitted or top-dose-only effect, or effect the other way; inactive means no such curve, though single readings can be large or run the other way.

Test: Viability qHTS for spleen associated tyrosine kinase inhibitor (SYKi) drug resistant MV4-11 cells (AID 1963824); further: nearly all actives have a fitted effect of over 35% in size
Conditions: SYKi-resistant MV4-11 viability, CellTiter-Glo, 72 h; series mostly up to 45 µM; viability, % of control: at the top concentration
Summary of the method: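 CellTiter-Glo luminescence, read 10 min after reagent addition, reports viability after a 72 hr compound exposure. Cells are an MV4-11 line made resistant to SYK inhibition, seeded at 500 per well onto compound-containing plates.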
Potency means the concentration at half of the fitted maximal effect.

Row | SMILES | Potency | viability, % of control
1 | C=C1CCCC2(C)CCC(C(C)(C)OC3OC(C)C(O)C(O)C3OC(=O)/C(C)=C\C)CC12 (stereo not given) | 8.93 µM (active) | 
2 | COC(=O)C1=CO[C@@H](O[C@@H]2O[C@H](CO)[C@@H](O)[C@H](O)[C@H]2O)C2C1C(=O)C[C@H]2C (stereo not given in full) |  | 93.3%
3 | CN(C(=O)CNC(=O)/C=C/c1cccc(Cl)c1)C1CCS(=O)(=O)CC1 | 0.468 µM (active) | 
4 | Cc1c(OCc2cccc(-c3ccc(C(=O)O)cc3)c2)cc2c(c1C)C(=O)C(C1CCCC1)C2 (stereo not given) |  | 83.2%
5 | COc1c2c(c(C)c3c1C(=O)OC3)O[C@@]1(C)C[C@@H](O)[C@]34O[C@](OC)(CC[C@]3(C)[C@H]1C2)OC4(C)C |  | 72.9% [at 17.3 µM]
6 | Cc1ccc(CNc2ncnc3ccc(-c4ccc(CO)o4)cc23)o1 | 5.17 µM (active) | 
7 | COC1OC(OC)C(O)(CCC2(C)C(C)CCC3(C)C2CC(O)C(O)C32CO2)C1O (stereo not given) |  | 95.5% [at 17.3 µM]
8 | CC(=O)OC12CC(C)C(O)C1/C=C(/COC1OC(CO)C(O)C(O)C1O)CCC1C(/C=C(\C)C2=O)C1(C)C (stereo not given) |  | 94.3% [at 17.3 µM]
9 | O=c1ccc2ccc(OCCCCN3CCN(c4cccc5sccc45)CC3)cc2[nH]1 | 7.31 µM (active) | 
10 | CO[C@H]1C[C@@H]2CC[C@@H](C)[C@@](O)(O2)C(=O)C(=O)N2CCCC[C@H]2C(=O)O[C@H]([C@H](C)C[C@@H]2CC[C@@H](OCCO)[C@H](OC)C2)CC(=O)[C@H](C)/C=C(/C)[C@@H](O)[C@@H](OC)C(=O)[C@H](C)C[C@H](C)/C=C\C=CC=C1C | 11.8 µM (active) | 
11 | O=C(O)c1ccnc2cc(C(OCC3CCC(F)(F)CC3)c3ccccc3Cl)[nH]c12 (stereo not given) |  | 9.82%
12 | C/C=C/C=C/[C@@H]1O[C@](O)([C@H](CC)C(=O)NC/C=C/C=C(\C)[C@@H](OC)[C@@H](C)[C@@H]2O[C@H](/C=C/C=C/C=C(\C)C(=O)c3c(O)ccn(C)c3=O)[C@H](O)[C@@H]2O)[C@H](O)[C@H](O)C1(C)C |  | 85.3% [at 9.25 µM]
13 | Cc1noc(-c2ccc(-c3ccc(CC(=O)O)cc3)cc2)c1NC(=O)O[C@H](C)c1ccccc1Cl | 20.6 µM (active) | 
14 | Cc1c(O)cc2c(c1O)COC1(O)CCCOC21 (stereo not given) |  | 111%
15 | Nc1nc(-c2nn(Cc3ccccc3F)c3ncccc23)ncc1C1CC1 | 1.32 µM (active) | 
16 | CN(C)CC1CCn2cc(c3ccccc32)C2=C(C(=O)NC2=O)c2cn(c3ccccc23)CCO1 (stereo not given) | 0.411 µM (active) | 
17 | Oc1ccc([C@H]2COc3cc(O)ccc3C2)cc1 | 13 µM (active) | 
18 | COc1ccc2cc1Oc1ccc(cc1)CC1c3cc(c(OC)cc3CCN1C)Oc1c(OC)c(OC)c(OC)c3c1C(C2)N(C)CC3 (stereo not given) | 10 µM (active) | 
19 | COC(=O)CC(O)CC(O)/C=C/c1c(C)ccc2c1C(OC(C)=O)CC(C)C2 (stereo not given) | 1.8 µM (active) | 
20 | C=C(CO)C(=O)O[C@H]1C[C@@]23O[C@@H]2CC/C(=C/[C@H]2OC(=O)C(=C)[C@H]12)CO[C@H]3O | 11.4 µM (active) | 

Row | SMILES | Potency | viability, % of control
21 | COc1ccc(CC2C(=O)NC(C)C(=O)N(C)C3Cc4ccc(cc4)Oc4cc(ccc4OC4OC(CO)C(O)C(O)C4O)CC(C(=O)NC(C)C(=O)NC(C)C(=O)N2C)N(C)C3=O)cc1 (stereo not given) | 0.0098 µM (active) | 
22 | COC(=O)C1=CO[C@@H](O[C@@H]2O[C@H](CO)[C@@H](O)[C@H](O)[C@H]2O)[C@@H]2C(CO)=CC[C@]12O |  | 97.3% [at 17.3 µM]
23 | Nc1ncnc2c1c(I)cn2C1OC(CO)C(O)C1O (stereo not given) | 0.411 µM (active) | 
24 | C=C1C[C@]23C[C@H]1CC[C@H]2[C@]1(C)CCC[C@@]2(CO)C(=O)O[C@H]([C@H]21)[C@@H]3O |  | 81.3%
25 | C/C=C/C=C/C=C/C(=O)O[C@@H]1C=C(CO)C(O)(C(=O)OC)[C@@]2(C)CCCC(C)(C)C12 (stereo not given in full) | 10 µM (active) | 
26 | O=C(/C=C/c1nc2ccccc2[nH]1)c1c(-c2ccccc2)c2cc(Cl)ccc2[nH]c1=O | 0.291 µM (active) | 
27 | C/C=C/C=C/c1cc2c(C=O)c(O)c(CC=C(C)C)cc2o1 | 18.4 µM (active) | 
28 | CC1CCC2(NC1)OC1CC3C4CC=C5CC(O[C@@H]6O[C@H](CO)[C@@H](O[C@@H]7O[C@@H](C)[C@H](O)[C@@H](O)[C@H]7O)[C@H](O)[C@H]6O[C@@H]6O[C@@H](C)[C@H](O)[C@@H](O)[C@H]6O)CCC5(C)C4CCC3(C)C1C2C (stereo not given in full) | 5.51 µM (active) | 
29 | CC1(C)CC[C@]2(C(=O)O[C@@H]3O[C@H](CO[C@@H]4O[C@H](CO[C@@H]5O[C@H](CO)[C@H](O)[C@H](O)[C@H]5O)[C@@H](O)[C@H](O)[C@H]4O)[C@@H](O)[C@H](O[C@@H]4O[C@H](CO)[C@@H](O)[C@H](O)[C@H]4O)[C@H]3O)[C@H](O)C[C@]3(C)C(=CCC4[C@@]5(C)CC[C@H](O[C@@H]6OC[C@@H](O)[C@H](O)[C@H]6O)[C@@](C)(C(=O)O)C5CC[C@]43C)[C@@H]2C1 (stereo not given in full) |  | 90.5% [at 9.25 µM]
30 | Cc1cc(C)nc(NS(=O)(=O)c2ccc(NC(=S)NC(=O)COc3ccc(Br)cc3Cl)cc2)n1 |  | 95.9%
31 | CC1=C[C@@H]2[C@H]3[C@@H]4O[C@@](C)(CC[C@H]4O)[C@H]3CC(=O)[C@]23C(=O)N[C@@H](CC(C)C)[C@@H]3[C@@H]1C | 8.05 µM (active) | 
32 | C=C(C)[C@H]1CC[C@]2(C(=O)O)CC[C@]3(C)C(CCC4[C@@]5(C)CCC(=O)C(C)(C)C5CC[C@]43C)C12 (stereo not given in full) | 1.42 µM (active) | 
33 | CCC(C)/C=C(C)/C=C/C(=O)C1CCC(O)C(C)(O)C1=O (stereo not given) | 13 µM (active) | 
34 | CCn1c(=O)n([C@H]2CCCN(c3nccc(-c4cc5ccccc5o4)n3)C2)c2ccccc21 | 23.1 µM (active) | 
35 | Cc1cc(Nc2nc(NC(C)c3ccc(F)cc3)c(C#N)cc2F)n[nH]1 (stereo not given) | 0.461 µM (active) | 
36 | O=C(Nc1cnccc1Cl)N1CCN(Cc2ccc3c(c2)OC(F)(F)O3)CC1 | 5.9 µM (active) | 
37 | CC[C@]1(O)C[C@H]2CN(CCC3C(=Nc4ccccc43)[C@@](C(=O)OC)(c3cc4c(cc3OC)N(C)[C@H]3[C@@](O)(C(N)=O)[C@H](O)[C@]5(CC)C=CCN6CC[C@]43[C@@H]65)C2)C1 (stereo not given in full) | 0.0366 µM (active) | 
38 | CC(C)(C)n1nc(-c2cccc3ccccc23)c2c(N)ncnc21 | 14.6 µM (active) | 
39 | OCC(O)CCO/N=C1/C(c2c(O)[nH]c3ccccc23)=Nc2ccccc21 (stereo not given) | 0.0517 µM (active) | 
40 | OC[C@H]1O[C@@H](O[C@H]2[C@H](OCc3ccccc3)O[C@H](CO[C@@H]3OC[C@@H](O)[C@H](O)[C@H]3O)[C@@H](O)[C@@H]2O)[C@H](O)[C@@H](O)[C@@H]1O |  | 72.1% [at 17.3 µM]
